Only some compounds are listed: those with a hit (about 3.5% of all), similar ones and a draw of the others.
SKN-1 block – suppressors of acrylamide-induced Pgst-4::GFP reporter in worms, primary screen, SKN-1 inhibitor project, whole organism, uHTS, GFP/RFP fluorescence ratio, strain VP596 | 360,000 compounds, 0.49% hits | inhibition, % at 21.8 µM | C. elegans VP596 Pgst-4::GFP/RFP ratio, 24 h;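 active means interference check ratio from 0.5 to 1.5 plus GFP to RFP signal ratio inhibition reaching or exceeding a fixed threshold, cut at about 30% in these data, passing the limit was not always enough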
ATG4B inhibitor – ATG4B protease inhibitors, primary screen, biochemical, fluorescence, uHTS; Cysteine protease ATG4B (Homo sapiens), Q9Y4P1; ATG4B cleavage of LC3-PLA2, NBD-HPC fluorescence, 1 h; inhibition, % at 8.33 µM; 340,000 compounds, 0.51% hits; in the data active means inhibition above about 40%
Target sequence (Q9Y4P1 whole entry, looked up): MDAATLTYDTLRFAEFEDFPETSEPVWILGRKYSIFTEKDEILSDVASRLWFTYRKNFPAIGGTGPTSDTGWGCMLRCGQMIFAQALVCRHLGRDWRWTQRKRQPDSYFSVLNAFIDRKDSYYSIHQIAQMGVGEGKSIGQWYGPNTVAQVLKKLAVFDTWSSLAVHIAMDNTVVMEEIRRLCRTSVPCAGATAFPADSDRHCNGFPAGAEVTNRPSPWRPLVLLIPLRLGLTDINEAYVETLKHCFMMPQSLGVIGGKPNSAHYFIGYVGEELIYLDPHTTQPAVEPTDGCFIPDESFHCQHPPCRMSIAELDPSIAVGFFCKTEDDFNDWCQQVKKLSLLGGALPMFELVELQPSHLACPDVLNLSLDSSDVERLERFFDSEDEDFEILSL
CHRM1 agonist – human M1 muscarinic receptor agonists, primary screen, Fluo-8 calcium fluorescence, CHO-K1 cells, HTS. Muscarinic acetylcholine receptor M1 (Homo sapiens), P11229. CHO-K1 hM1, agonist mode; 0% DMSO, 100% acetylcholine EC100. activation, % at 3 µM. 360,000 compounds, 0.33% hits. AID 588814, 2011;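 active means activation above the run's mean compound activation plus 3 SD, cut at about 16% in these data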;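 further: peak over basal fluorescence ratio within a 140 s kinetic read after compound addition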
Myeloid diff 2 – induction of myeloid progenitor differentiation, primary screen, cell-based, flow cytometry, MLPCN library | ER-HoxA9 myeloid progenitors, lysozyme-GFP differentiation | calls only at 10 µM | 360,000 compounds, 1% hits;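 active means normalized GFP-positive differentiation at or above the plate's own cutoff, the solvent-only control mean plus 3 SD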;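 further: cells exposed to compound for four days before flow analysis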
CHRM1 antagonist – human M1 muscarinic receptor antagonists, primary screen, CHO-K1 cells, Fluo-8 calcium fluorescence, 1536-well; 360,000 compounds, 1.3% hits; inhibition, % at 3 µM; CHO-K1 hM1, ACh EC80 antagonist;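 active means percent inhibition above its own plate's cutoff, namely the mean of that plate's compound wells plus 3 SD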;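 further: peak over basal fluorescence ratio during 140 s after agonist addition; 0% = ACh EC80 plus DMSO and 100% = DMSO alone without agonist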
CHRM1 PAM – human M1 muscarinic receptor positive allosteric modulators, primary screen, CHO-K1 cells, Fluo-8 calcium fluorescence, 1536-well | Muscarinic acetylcholine receptor M1 (Homo sapiens), P11229 | CHO-K1 hM1, ACh EC20; 0% = ACh EC20, 100% = maximal ACh | activation, % at 3 µM | 360,000 compounds, 0.088% hits | AID 588819, 2011; in the data active means activation above about 19%, passing the limit was not always enough
The depositor's hits bear a star.

c1ccc(CC2CCCNC2)cc1 (stereo not drawn) was read as SKN-1 block 16.3, ATG4B inhibitor 5.4, CHRM1 agonist 21.5*, Myeloid diff 2 inactive, CHRM1 antagonist 23.1 and CHRM1 PAM -11.4.
Screening O=C(Nc1cccc(S(=O)(=O)N2CCCC2)c1)c1cccc(S(=O)(=O)N2CCOCC2)c1 returned SKN-1 block -4.9, ATG4B inhibitor -10.0, CHRM1 agonist -8.1, Myeloid diff 2 inactive, CHRM1 antagonist 29.2* and CHRM1 PAM -19.0.
`C[n+]1ccc2[nH]c3ccccc3c2c1` gave SKN-1 block -9.0, CHRM1 agonist -6.7, Myeloid diff 2 inactive, CHRM1 antagonist -5.6 and CHRM1 PAM 8.5.
`CCCc1cc(=O)n2[nH]c(NC(=O)c3ccco3)nc2n1` gave SKN-1 block 7.7, ATG4B inhibitor 8.0, CHRM1 agonist -2.6, Myeloid diff 2 inactive, CHRM1 antagonist -9.7 and CHRM1 PAM 7.2.
Screening COc1ccc(OC)c(N=c2oc3cc(O)ccc3cc2C(N)=O)c1 returned SKN-1 block -2.9, ATG4B inhibitor -5.7, CHRM1 agonist -1.9, Myeloid diff 2 inconclusive, CHRM1 antagonist -2.7 and CHRM1 PAM 4.8.
`CCC1(C)Cc2ccccc2-c2nc(NCCO)n(-c3ccc(C)cc3)c(=O)c21` (stereo not drawn) gave SKN-1 block 37.9*, ATG4B inhibitor -7.2, CHRM1 agonist 1.4, Myeloid diff 2 inactive, CHRM1 antagonist -13.4 and CHRM1 PAM 2.4.
`Cc1sc2nc(CSc3nc4ccccc4c(=O)n3CCCN3CCOCC3)[nH]c(=O)c2c1C` gave SKN-1 block 25.4, ATG4B inhibitor -12.0, CHRM1 agonist -2.2, Myeloid diff 2 active, CHRM1 antagonist -3.5 and CHRM1 PAM -0.7.
Screening O=C1/C(=C/c2ccc(O)c([N+](=O)[O-])c2)SC(=S)N1Cc1ccccc1 returned SKN-1 block 2.9, ATG4B inhibitor 39.9, CHRM1 agonist -3.2, Myeloid diff 2 inactive, CHRM1 antagonist 4.7 and CHRM1 PAM 10.2.
For CCCCn1c(N)c(N(CCOC)C(=O)c2ccc3c(c2)C(=O)N(c2cc(C)ccc2C)C3=O)c(=O)[nH]c1=O the results were SKN-1 block 8.4, ATG4B inhibitor -9.3, CHRM1 agonist -3.9, Myeloid diff 2 inactive, CHRM1 antagonist -12.0 and CHRM1 PAM 3.5.
Screening C/C(=N\Nc1cc(C)nc(NCc2ccccc2)n1)c1ccc([N+](=O)[O-])cc1 returned SKN-1 block 14.1, ATG4B inhibitor -1.6, CHRM1 agonist -7.3, Myeloid diff 2 inactive, CHRM1 antagonist 38.0* and CHRM1 PAM -15.3.
For Cc1cc(C)c(OCC(=O)NCC(c2ccco2)N2CCCCC2)c(C)c1 (stereo not drawn) the results were SKN-1 block 3.9, ATG4B inhibitor -6.2, CHRM1 agonist -8.6, Myeloid diff 2 inactive, CHRM1 antagonist 9.7 and CHRM1 PAM -15.6.
Screening Cc1ccc(/C=N/N2C(=O)c3ccccc3NC2c2ccc(C)cc2)cc1 (stereo not drawn) returned SKN-1 block 4.6, ATG4B inhibitor 30.8, CHRM1 agonist -3.5, Myeloid diff 2 active, CHRM1 antagonist -11.5 and CHRM1 PAM 4.0.
`COc1cc2c(-c3ccc4cc[nH]c4c3)c(-c3ccsc3)oc(=O)c2cc1OC` gave SKN-1 block 5.1, ATG4B inhibitor -10.9, CHRM1 agonist -11.7, Myeloid diff 2 inactive, CHRM1 antagonist 36.6* and CHRM1 PAM -25.2.
For Cc1cc(/C=C2\SC(=S)N(Cc3ccco3)C2=O)c(C)n1-c1cccnc1 the results were SKN-1 block 11.3, ATG4B inhibitor -3.7, CHRM1 agonist 1.4, Myeloid diff 2 active, CHRM1 antagonist 6.8 and CHRM1 PAM 6.2.
`COc1ccc(-c2nn(-c3ccccc3)cc2CNC[C@H]2O[C@@H](n3ccc(=O)[nH]c3=O)[C@H](O)[C@@H]2O)cc1` gave SKN-1 block -2.5, CHRM1 agonist -5.2, Myeloid diff 2 inactive, CHRM1 antagonist 18.2 and CHRM1 PAM -10.7.
COc1ccc(C(=O)Nc2ccc(C)cn2)cc1S(=O)(=O)N1CCCc2ccccc21 was read as SKN-1 block 0.5, ATG4B inhibitor -17.3, CHRM1 agonist -4.1, Myeloid diff 2 inactive, CHRM1 antagonist 23.4* and CHRM1 PAM -13.2.
For Cc1ccc2cc(NC(=O)c3ccc(C(C)(C)C)cc3)ccc2n1 the results were SKN-1 block 28.1, ATG4B inhibitor -15.0, CHRM1 agonist -5.3, Myeloid diff 2 inactive, CHRM1 antagonist 3.0 and CHRM1 PAM -2.0.
For COc1cc(C)ccc1S(=O)(=O)N1CCN(C23CC4CC(CC(C4)C2)C3)CC1 the results were SKN-1 block 12.1, ATG4B inhibitor 2.2, CHRM1 agonist -8.9, Myeloid diff 2 inactive, CHRM1 antagonist 98.4* and CHRM1 PAM -21.6.
For CC(NS(=O)(=O)c1ccc(Cl)cc1)C(=O)OCC(=O)c1ccc[nH]1 (stereo not drawn) the results were SKN-1 block -9.0, ATG4B inhibitor -29.2, CHRM1 agonist -3.7, Myeloid diff 2 inactive, CHRM1 antagonist -5.7 and CHRM1 PAM 6.7.
CC(=NNC(=S)Nc1cccc(Cl)c1)c1ccccn1 was read as SKN-1 block 38.8*, ATG4B inhibitor 2.3, CHRM1 agonist -3.5, Myeloid diff 2 inconclusive, CHRM1 antagonist -8.5 and CHRM1 PAM 1.2.
Screening CCOC(=O)c1cnc2c(C(=O)OC)cccc2c1NCCN1CCOCC1 returned SKN-1 block 0.4, ATG4B inhibitor -1.4, CHRM1 agonist -11.1, Myeloid diff 2 inactive, CHRM1 antagonist -4.4 and CHRM1 PAM 13.4.
CSCC(=O)N1CCCC(CO)(Cc2ccccc2C)C1 (stereo not drawn) was read as SKN-1 block 5.0, ATG4B inhibitor 2.8, CHRM1 agonist -7.2, CHRM1 antagonist -6.6 and CHRM1 PAM 7.9.
`COc1ccc(/C=C/C(=O)NCc2cccnc2)cc1` gave SKN-1 block 10.7, ATG4B inhibitor 5.1, CHRM1 agonist -6.5, Myeloid diff 2 inactive, CHRM1 antagonist -10.1 and CHRM1 PAM 9.2.
`CCc1noc(C)c1C(=O)N1CCCC(N2CCN(c3ccccc3F)CC2)C1` (stereo not drawn) gave SKN-1 block 13.2, ATG4B inhibitor 2.6, CHRM1 agonist -2.6, Myeloid diff 2 inactive, CHRM1 antagonist -15.1 and CHRM1 PAM 14.0.
For CCCCN1C2=NC(c3ccccc3)CN2c2ccccc21 (stereo not drawn) the results were SKN-1 block -5.1, ATG4B inhibitor 5.5, CHRM1 agonist -3.9, Myeloid diff 2 inactive, CHRM1 antagonist 39.5* and CHRM1 PAM -16.3.

High-throughput results deposited in PubChem BioAssay by several laboratories.
